Measured values: PubChem BioAssay (EPA / NIEHS)
Where “and” joins values, the source holds several entries; their conditions need not be identical. Identical values can stand only once. Inconclusive results are not listed. The source holds several records for some structures; these can differ, active in one and inactive in another. Calls of active or inactive are those of the source. Rule for the calls: active = hit-call score of the fitted dose curve at least 0.9, where 1 is the maximum; inconclusive = response in the unintended direction; inactive = score below 0.9.

Tests used:
[1] = target: zebrafish Thyroid Hormone Receptor alpha (TRa), thraa (gene 30670) (UniProt Q98867); experiment: ATG_zfTRa_XSP1: Attagene TRANS-FACTORIAL Multi-Species (XSP1) HepG2 Assay for zebrafish Thyroid Hormone Receptor alpha (TRa) (AID 2283807)
In short: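 Reporter transcripts driven by a chimeric zebrafish TRa–Gal4 protein were measured by RT-PCR with fluorescent labelling and capillary electrophoresis. These came from transiently transfected HepG2 cells after 24 h chemical exposure, with 3 nM 6-alpha-fluorotestosterone added; baseline was DMSO.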

[2] = target: zebrafish Thyroid Hormone Receptor beta (TRb), thrb (gene 30607) (UniProt Q9PVE4); experiment: ATG_zfTRb_XSP1: Attagene TRANS-FACTORIAL Multi-Species (XSP1) HepG2 Assay for zebrafish Thyroid Hormone Receptor beta (TRb) (AID 2283809)
In short: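 HepG2 cells transiently transfected with multiplexed GAL4-UAS reporter units expressing chimeric zebrafish TRb–Gal4. Dosed 24 h with 3 nM 6-alpha-fluorotestosterone present; reporter mRNA measured by RT-PCR, HpaI digestion and capillary electrophoresis; gain of signal versus DMSO.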

[3] = ATG_XTT_Cytotoxicity_XSP1: Cytotoxicity Assessment in the Attagene TRANS-FACTORIAL Multi-Species (XSP1) HepG2 Assay (AID 2283810)
In short: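 XTT viability readout taken at 24 hours post-dosing in HepG2 liver cells co-treated with 3 nM 6-alpha-fluorotestosterone. Signal loss relative to DMSO controls reflects cytotoxicity.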

[4] = ATG_M_06_XSP2: Attagene TRANS-FACTORIAL Multi-Species (XSP2) HepG2 Assay for M06 Transcription Factor (Internal Marker) (AID 2283811);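 note: hits are increases in signal above the DMSO baseline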
In short: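 Cells of the human liver line HepG2 carried transfected reporter transcription units and were treated for 24 h. Induced reporter transcripts were detected by fluorescence after RT-PCR and capillary electrophoresis, with activity fitted in the gain direction against DMSO.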

[5] = tested on: turtle Estrogen Receptor (ERa), gene 101933533; experiment: ATG_trERa_XSP2: Attagene TRANS-FACTORIAL Multi-Species (XSP2) HepG2 Assay for turtle Estrogen Receptor (ERa) (AID 2283812);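 note: actives raise reporter signal above DMSO so AC50 reflects agonist activity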
In short: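 Readout is reporter mRNA quantified by RT-PCR with capillary electrophoresis after 24 h compound exposure, increase relative to DMSO. Uses transiently transfected human HepG2 liver cells carrying a chimeric turtle ERa-Gal4 receptor driving GAL4-UAS reporters.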

[6] = target: Estrogen receptor beta (Homo sapiens) (UniProt Q92731); experiment: ATG_hERb_XSP2: Attagene TRANS-FACTORIAL Multi-Species (XSP2) HepG2 Assay for human Estrogen Receptor (ERb) (AID 2283813);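 note: actives raise reporter mRNA above DMSO so AC50 reflects agonist induction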
In short: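 Transient TRANS reporter system in HepG2: after 24 h of chemical, RNA is reverse-transcribed, reporter cDNA amplified, FAM-labelled and sized by capillary electrophoresis. Induction of the human ERb-Gal4 reporter is measured relative to DMSO.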

[7] = target: GAL4 Transcription Factor (Internal Marker), GAL4 (gene 855828) (UniProt P04386); experiment: ATG_GAL4_XSP2: Attagene TRANS-FACTORIAL Multi-Species (XSP2) HepG2 Assay for GAL4 Transcription Factor (Internal Marker) (AID 2283814);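 note: GAL4 reporter mRNA background control in MRTU transfected cells not a receptor target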
In short: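 Background-control readout: gain-of-signal fitted against DMSO. After 24 h exposure of transfected HepG2 (MRTU, GAL4-UAS reporters; 3 nM 6-alpha-fluorotestosterone, 1.5 nM norgestrel present), transcripts quantified by RT-PCR and capillary electrophoresis fluorescence.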

[8] = tested on: turtle Androgen Receptor (AR), gene 101947425; experiment: ATG_trAR_XSP2: Attagene TRANS-FACTORIAL Multi-Species (XSP2) HepG2 Assay for turtle Androgen Receptor (AR) (AID 2283815);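 for AC50: potency for gain of reporter signal meaning activation above DMSO baseline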
In short: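 Reporter transcripts were quantified via RT-PCR and capillary electrophoresis and fitted upward against DMSO. Transiently transfected human HepG2 cells carrying NR-Gal4 chimeras were exposed 24 h, with 3 nM 6-alpha-fluorotestosterone plus 1.5 nM norgestrel added.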

[9] = target: zebrafish Estrogen Receptor (ER1), esr1 (gene 259252) (UniProt P57717); experiment: ATG_zfER1_XSP2: Attagene TRANS-FACTORIAL Multi-Species (XSP2) HepG2 Assay for zebrafish Estrogen Receptor (ER1) (AID 2283816)
In short: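 After 24 h compound exposure, RNA from transfected HepG2 cells was reverse-transcribed and reporter transcripts resolved by capillary electrophoresis. The TRANS format reads exogenous zebrafish ER1-Gal4 chimera activity on GAL4-UAS elements; gain of signal against DMSO.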

[10] = target: chicken Estrogen Receptor (ERa), ESR1 (gene 396099) (UniProt P06212); experiment: ATG_chERa_XSP2: Attagene TRANS-FACTORIAL Multi-Species (XSP2) HepG2 Assay for chicken Estrogen Receptor (ERa) (AID 2283817);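 note: actives raise reporter signal above DMSO so AC50 reflects ER activation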
In short: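 Exogenous chicken ERa-Gal4 chimera activity was assessed in transfected human liver HepG2 cells after 24 h of treatment. Induced reporter mRNA was quantified fluorescently by capillary electrophoresis, with DMSO as baseline.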

[11] = tested on: zebrafish Estrogen Receptor (ER2a), gene 317734; experiment: ATG_zfER2a_XSP2: Attagene TRANS-FACTORIAL Multi-Species (XSP2) HepG2 Assay for zebrafish Estrogen Receptor (ER2a) (AID 2283818);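 note: hits raise reporter mRNA so AC50 reflects activation of zebrafish ER2a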
In short: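 Multiplexed trans-reporter readout: RT-PCR then capillary electrophoresis of reporter transcripts after 24 h compound treatment. Human HepG2 carries transfected zebrafish ER2a-Gal4 chimera; 3 nM 6-alpha-fluorotestosterone plus 1.5 nM norgestrel present. Induction scored against DMSO.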

[12] = tested on: chicken Androgen Receptor (AR), gene 422165; experiment: ATG_chAR_XSP2: Attagene TRANS-FACTORIAL Multi-Species (XSP2) HepG2 Assay for chicken Androgen Receptor (AR) (AID 2283819);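 note: hits raise reporter mRNA above DMSO so potency is for activation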
In short: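 Readout is reporter mRNA induction via RT-PCR/capillary electrophoresis after 24 h chemical exposure, positive direction relative to DMSO. Transiently transfected HepG2 express chimeric chicken AR–GAL4; AR stimulated by 3 nM 6-alpha-fluorotestosterone and 1.5 nM norgestrel.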

[13] = tested on: zebrafish Estrogen Receptor (ER2b), gene 317733; experiment: ATG_zfER2b_XSP2: Attagene TRANS-FACTORIAL Multi-Species (XSP2) HepG2 Assay for zebrafish Estrogen Receptor (ER2b) (AID 2283823);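 note: fitted upward as reporter gain over DMSO so potency reflects activation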
In short: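 Transfect HepG2 with GAL4-UAS reporter constructs; dose chemicals, 24 h; isolate RNA, RT-PCR, FAM-label, HpaI digest; capillary electrophoresis. Gain-of-signal vs DMSO.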

[14] = ATG_M_32_XSP2: Attagene TRANS-FACTORIAL Multi-Species (XSP2) HepG2 Assay for M19 Transcription Factor (Internal Marker) (AID 2283826)
In short: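 Read-out: fluorescent reporter mRNA fragments resolved by capillary electrophoresis after RT-PCR, gain-of-signal versus DMSO baseline. Cells were human HepG2 carrying transfected multi-reporter units, exposed 24 h. Medium contained 3 nM 6-alpha-fluorotestosterone plus 1.5 nM norgestrel.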

[15] = tested on: turtle Thyroid Hormone Receptor, alpha (TRa), gene 101949057; experiment: ATG_trTRa_XSP1: Attagene TRANS-FACTORIAL Multi-Species (XSP1) HepG2 Assay for turtle Thyroid Hormone Receptor, alpha (TRa) (AID 2283806)
In short: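 After 24 h chemical exposure, reporter transcripts were measured by RT-PCR with fluorescent primer extension, HpaI digestion and capillary electrophoresis. Cells were transiently transfected HepG2 expressing exogenous NR-Gal4 chimeras; medium contained 3 nM 6-alpha-fluorotestosterone; fitted upward relative to DMSO.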

[16] = ATG_M_19_XSP2: Attagene TRANS-FACTORIAL Multi-Species (XSP2) HepG2 Assay for M32 Transcription Factor (Internal Marker) (AID 2283822)
In short: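 Internal background marker in a multi-species nuclear receptor TRANS panel: transfected HepG2 cells exposed 24 h, with 3 nM 6-alpha-fluorotestosterone and 1.5 nM norgestrel present. Readout is RT-PCR of reporter transcripts resolved by capillary electrophoresis, gain-of-signal versus DMSO.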

[17] = target: human Thyroid hormone Receptor alpha (TRa), THRA (gene 7067) (UniProt P10827); experiment: ATG_hTRa_XSP1: Attagene TRANS-FACTORIAL Multi-Species (XSP1) HepG2 Assay for human Thyroid hormone Receptor alpha (TRa) (AID 2283805)
In short: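 Reporter transcripts from the human TRa-Gal4 TRANS unit quantified by RT-PCR, fluorescent labeling and capillary electrophoresis after 24 hours of chemical exposure in transfected HepG2 cells; medium contains 3 nM 6-alpha-fluorotestosterone. Positive direction fit against DMSO.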

[18] = target: human Thyroid hormone Receptor beta (TRb), THRB (gene 7068) (UniProt P10828); experiment: ATG_hTRb_XSP1: Attagene TRANS-FACTORIAL Multi-Species (XSP1) HepG2 Assay for human Thyroid hormone Receptor beta (TRb) (AID 2283808)
In short: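 Readout is reporter mRNA induction measured by RT-PCR, fluorescent labelling and capillary electrophoresis, fitted upward relative to DMSO. Transiently transfected human HepG2 cells expressing NR-Gal4 chimeras were dosed for 24 h, medium containing 3 nM 6-alpha-fluorotestosterone.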

[19] = target: human Androgen Receptor (AR), AR (gene 367) (UniProt P10275); experiment: ATG_hAR_XSP2: Attagene TRANS-FACTORIAL Multi-Species (XSP2) HepG2 Assay for human Androgen Receptor (AR) (AID 2283820)
In short: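 Reporter transcripts were measured by RT-PCR and capillary electrophoresis 24 h post-dosing, with gain of signal fitted against DMSO. Transiently transfected HepG2 cells expressed chimeric NR-Gal4 on GAL4-UAS reporters, with AR stimulated by 3 nM 6-alpha-fluorotestosterone and 1.5 nM norgestrel.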

[20] = tested on: frog Androgen Receptor (AR), gene 399456; experiment: ATG_frAR_XSP2: Attagene TRANS-FACTORIAL Multi-Species (XSP2) HepG2 Assay for frog Androgen Receptor (AR) (AID 2283824);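 note: reporter mRNA from GAL4-UAS units driven by Xenopus AR-Gal4 chimera; actives raise reporter signal above DMSO so AC50 reflects agonist-like induction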
In short: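 Reporter transcript induction, read by RT-PCR with fluorescent capillary electrophoresis, in human liver HepG2 cells carrying an exogenous Xenopus AR-Gal4 fusion and GAL4-driven reporters; chemical exposure 24 hours, activity scored upward against DMSO controls.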

Measured: AC50

chicken Estrogen Receptor (ERa), ESR1 (gene 396099), sequence (P06212 whole entry, looked up, the tested form may be a part): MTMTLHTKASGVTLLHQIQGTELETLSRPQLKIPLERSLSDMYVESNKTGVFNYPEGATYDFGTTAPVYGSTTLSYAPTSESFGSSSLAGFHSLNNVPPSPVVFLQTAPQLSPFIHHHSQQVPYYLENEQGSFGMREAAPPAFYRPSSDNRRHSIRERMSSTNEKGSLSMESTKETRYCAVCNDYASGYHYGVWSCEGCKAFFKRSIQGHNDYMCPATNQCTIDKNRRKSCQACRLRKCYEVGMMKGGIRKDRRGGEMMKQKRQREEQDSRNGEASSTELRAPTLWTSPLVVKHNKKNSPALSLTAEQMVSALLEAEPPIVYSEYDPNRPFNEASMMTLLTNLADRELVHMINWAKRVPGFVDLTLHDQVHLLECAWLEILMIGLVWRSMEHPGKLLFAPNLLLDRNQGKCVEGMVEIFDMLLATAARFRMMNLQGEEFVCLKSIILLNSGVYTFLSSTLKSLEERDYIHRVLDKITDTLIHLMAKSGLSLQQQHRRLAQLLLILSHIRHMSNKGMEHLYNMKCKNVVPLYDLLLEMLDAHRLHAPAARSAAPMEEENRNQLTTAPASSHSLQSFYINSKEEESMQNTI
zebrafish Thyroid Hormone Receptor beta (TRb), thrb (gene 30607), sequence (Q9PVE4 whole entry, looked up, the tested form may be a part): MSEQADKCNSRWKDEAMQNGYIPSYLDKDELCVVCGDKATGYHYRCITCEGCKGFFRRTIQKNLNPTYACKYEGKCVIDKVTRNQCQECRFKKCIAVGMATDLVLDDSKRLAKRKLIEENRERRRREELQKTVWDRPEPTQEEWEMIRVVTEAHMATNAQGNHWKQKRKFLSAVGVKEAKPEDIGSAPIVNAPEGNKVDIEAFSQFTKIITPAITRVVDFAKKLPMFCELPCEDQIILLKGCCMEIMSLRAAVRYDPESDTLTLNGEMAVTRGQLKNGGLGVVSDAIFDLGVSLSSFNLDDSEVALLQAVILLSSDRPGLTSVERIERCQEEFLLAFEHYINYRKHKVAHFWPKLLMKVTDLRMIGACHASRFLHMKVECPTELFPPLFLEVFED
GAL4 Transcription Factor (Internal Marker), GAL4 (gene 855828), sequence (P04386 whole entry, looked up, the tested form may be a part): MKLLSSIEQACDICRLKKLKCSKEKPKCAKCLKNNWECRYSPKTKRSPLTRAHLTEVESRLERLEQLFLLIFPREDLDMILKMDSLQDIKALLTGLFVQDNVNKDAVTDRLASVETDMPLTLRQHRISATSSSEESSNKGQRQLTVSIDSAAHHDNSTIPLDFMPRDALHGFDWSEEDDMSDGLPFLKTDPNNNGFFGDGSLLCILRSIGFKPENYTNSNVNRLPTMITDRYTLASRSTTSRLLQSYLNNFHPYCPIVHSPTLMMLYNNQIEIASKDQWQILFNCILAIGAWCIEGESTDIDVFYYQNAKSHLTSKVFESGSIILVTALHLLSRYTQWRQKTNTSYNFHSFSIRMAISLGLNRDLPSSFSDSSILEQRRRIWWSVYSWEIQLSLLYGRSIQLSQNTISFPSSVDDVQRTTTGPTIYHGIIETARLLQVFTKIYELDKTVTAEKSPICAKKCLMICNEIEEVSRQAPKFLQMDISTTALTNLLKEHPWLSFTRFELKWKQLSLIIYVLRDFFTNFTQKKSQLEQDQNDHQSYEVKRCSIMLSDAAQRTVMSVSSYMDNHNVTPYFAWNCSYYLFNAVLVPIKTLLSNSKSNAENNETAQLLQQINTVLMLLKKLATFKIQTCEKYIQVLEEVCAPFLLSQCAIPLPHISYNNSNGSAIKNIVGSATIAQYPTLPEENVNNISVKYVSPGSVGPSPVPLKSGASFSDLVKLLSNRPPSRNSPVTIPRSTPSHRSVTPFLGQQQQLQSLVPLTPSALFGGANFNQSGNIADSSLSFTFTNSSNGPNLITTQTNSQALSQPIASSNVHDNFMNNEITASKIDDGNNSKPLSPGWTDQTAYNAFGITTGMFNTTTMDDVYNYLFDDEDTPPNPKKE
zebrafish Estrogen Receptor (ER1), esr1 (gene 259252), sequence (P57717 whole entry, looked up, the tested form may be a part): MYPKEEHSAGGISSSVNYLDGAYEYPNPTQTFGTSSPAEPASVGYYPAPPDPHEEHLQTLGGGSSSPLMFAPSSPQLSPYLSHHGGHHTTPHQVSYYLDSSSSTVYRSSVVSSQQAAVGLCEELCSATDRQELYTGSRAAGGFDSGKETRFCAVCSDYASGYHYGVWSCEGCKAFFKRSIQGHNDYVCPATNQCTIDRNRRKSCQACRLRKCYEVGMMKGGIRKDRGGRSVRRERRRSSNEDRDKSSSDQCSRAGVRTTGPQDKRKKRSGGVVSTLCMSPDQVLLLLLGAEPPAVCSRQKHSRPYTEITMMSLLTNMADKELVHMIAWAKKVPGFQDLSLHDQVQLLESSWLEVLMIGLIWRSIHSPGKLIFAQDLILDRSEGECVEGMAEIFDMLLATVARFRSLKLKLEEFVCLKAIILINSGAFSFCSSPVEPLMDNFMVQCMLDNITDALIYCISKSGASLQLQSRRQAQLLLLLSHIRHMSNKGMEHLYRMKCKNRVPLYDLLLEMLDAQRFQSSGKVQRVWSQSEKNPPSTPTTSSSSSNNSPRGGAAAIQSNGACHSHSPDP
Estrogen receptor beta (Homo sapiens), sequence (Q92731 whole entry, looked up, the tested form may be a part): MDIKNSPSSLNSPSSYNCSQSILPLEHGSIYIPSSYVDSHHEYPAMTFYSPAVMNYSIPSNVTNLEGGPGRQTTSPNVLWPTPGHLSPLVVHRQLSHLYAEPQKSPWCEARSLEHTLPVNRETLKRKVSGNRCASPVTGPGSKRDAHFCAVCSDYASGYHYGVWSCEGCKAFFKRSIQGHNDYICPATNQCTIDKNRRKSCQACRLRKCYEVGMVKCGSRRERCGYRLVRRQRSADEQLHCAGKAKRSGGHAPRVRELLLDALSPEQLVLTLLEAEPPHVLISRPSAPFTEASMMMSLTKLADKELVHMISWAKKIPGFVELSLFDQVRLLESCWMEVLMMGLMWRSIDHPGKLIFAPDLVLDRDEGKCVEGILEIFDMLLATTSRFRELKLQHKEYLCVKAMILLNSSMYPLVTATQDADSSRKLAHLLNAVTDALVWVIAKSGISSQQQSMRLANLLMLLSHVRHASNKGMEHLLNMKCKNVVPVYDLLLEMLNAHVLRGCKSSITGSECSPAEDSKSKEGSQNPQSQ
zebrafish Thyroid Hormone Receptor alpha (TRa), thraa (gene 30670), sequence (Q98867 whole entry, looked up, the tested form may be a part): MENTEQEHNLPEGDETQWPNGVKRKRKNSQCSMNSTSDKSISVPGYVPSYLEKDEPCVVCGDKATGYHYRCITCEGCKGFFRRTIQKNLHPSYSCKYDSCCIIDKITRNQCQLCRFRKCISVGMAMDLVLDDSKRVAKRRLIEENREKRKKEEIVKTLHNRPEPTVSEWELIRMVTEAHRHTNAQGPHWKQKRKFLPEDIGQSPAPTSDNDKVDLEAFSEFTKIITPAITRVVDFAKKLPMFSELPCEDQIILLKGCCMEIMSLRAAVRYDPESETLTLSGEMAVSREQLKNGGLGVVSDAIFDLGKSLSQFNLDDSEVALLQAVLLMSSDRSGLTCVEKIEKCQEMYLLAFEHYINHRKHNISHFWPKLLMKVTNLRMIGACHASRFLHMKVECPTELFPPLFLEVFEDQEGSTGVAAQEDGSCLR
human Thyroid hormone Receptor beta (TRb), THRB (gene 7068), sequence (P10828 whole entry, looked up, the tested form may be a part): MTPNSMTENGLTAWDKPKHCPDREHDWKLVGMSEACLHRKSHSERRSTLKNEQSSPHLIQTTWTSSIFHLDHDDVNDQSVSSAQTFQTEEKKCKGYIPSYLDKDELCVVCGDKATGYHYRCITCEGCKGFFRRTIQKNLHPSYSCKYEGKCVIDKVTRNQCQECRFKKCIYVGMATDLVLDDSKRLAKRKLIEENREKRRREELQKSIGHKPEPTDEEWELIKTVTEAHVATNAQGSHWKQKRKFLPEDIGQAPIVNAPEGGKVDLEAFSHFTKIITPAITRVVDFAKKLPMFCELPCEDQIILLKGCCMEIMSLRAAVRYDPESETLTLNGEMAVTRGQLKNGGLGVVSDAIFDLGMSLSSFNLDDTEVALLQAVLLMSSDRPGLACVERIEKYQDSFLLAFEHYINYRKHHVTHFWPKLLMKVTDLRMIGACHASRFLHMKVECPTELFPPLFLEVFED
human Thyroid hormone Receptor alpha (TRa), THRA (gene 7067), sequence (P10827 whole entry, looked up, the tested form may be a part): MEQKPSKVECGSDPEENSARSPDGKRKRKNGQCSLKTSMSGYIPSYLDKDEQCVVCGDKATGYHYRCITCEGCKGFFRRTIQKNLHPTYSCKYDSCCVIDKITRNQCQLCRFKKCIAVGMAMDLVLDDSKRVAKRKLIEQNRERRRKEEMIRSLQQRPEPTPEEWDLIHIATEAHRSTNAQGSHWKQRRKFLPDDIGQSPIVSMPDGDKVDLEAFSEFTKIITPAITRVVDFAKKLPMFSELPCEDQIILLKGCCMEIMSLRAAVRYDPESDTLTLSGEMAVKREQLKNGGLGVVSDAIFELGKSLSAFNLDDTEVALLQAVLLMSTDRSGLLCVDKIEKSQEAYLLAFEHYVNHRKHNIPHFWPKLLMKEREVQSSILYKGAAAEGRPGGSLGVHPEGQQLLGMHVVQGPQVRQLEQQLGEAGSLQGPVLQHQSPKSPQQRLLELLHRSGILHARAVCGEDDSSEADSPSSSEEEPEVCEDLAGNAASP

CCCCOC(=O)c1ccccc1C(=O)OCc1ccccc1
inactive: [1] | [2] | [3] | [4] | [6] | [7] | [8] | [9] | [12]
active: [5] 61.1 µM | [10] 46.7 µM | [11] 43.1 µM | [13] 55.4 µM

c1ccc2c(c1)-c1cccc3cccc-2c13
inactive: [4] | [5] | [6] | [7] | [9] | [10] | [11] | [13]
active: [10] 27.7 µM | [13] 57.8 µM

Clc1ccc(C(c2ccc(Cl)cc2)C(Cl)Cl)cc1
inactive: [1] | [4] | [7] | [9]
active: [3] 100 µM | [5] 11.6 µM | [10] 2.47 µM | [11] 2.85 µM | [13] 5.29 µM

Oc1ccc2ccc3cccc4ccc1c2c34
inactive: [4] | [9] | [12] | [14]
active: [5] 8.33 µM and 5.18 µM | [6] 1.64 µM and 1.79 µM | [9] 5.13 µM | [10] 9.01 µM and 2.69 µM | [13] 10.6 µM and 7.22 µM

CCC(C)c1ccc(O)cc1 (configuration not stated)
inactive: [4] | [7] | [14]
active: [5] 6.55 µM and 1.91 µM | [6] 5.47 µM and 2.25 µM | [9] 37.7 µM and 28.7 µM | [10] 6.12 µM and 3.68 µM | [11] 14.5 µM and 3.22 µM | [13] 21 µM and 12.9 µM

Clc1ccc(C(c2ccc(Cl)cc2)C(Cl)(Cl)Cl)cc1
inactive: [15] | [2] | [3] | [4] | [6] | [14]
active: [9] 100 µM | [11] 22 µM | [13] 4.56 µM

CC(C)(C)C(O)(CCc1ccc(Cl)cc1)Cn1cncn1 (configuration not stated)
inactive: [4] | [5] | [7] | [9] | [10] | [11] | [16] | [14]
active: [11] 25.8 µM | [13] 132 µM and 61 µM

CCCCC(CC)COC(=O)c1ccc(C(=O)OCC(CC)CCCC)c(C(=O)OCC(CC)CCCC)c1 (configuration not stated)
inactive: [7] | [9] | [10] | [11] | [16] | [14]
active: [5] 100 µM and 11.9 µM | [9] 57.8 µM | [13] 100 µM and 34.2 µM

CCC[CH2][Sn]([Cl])([CH2]CCC)[CH2]CCC
inactive: [15] | [4] | [9]
active: [17] 0.0865 µM | [1] 0.228 µM | [18] 0.159 µM | [2] 0.084 µM | [3] 1.54 µM

O=[N+]([O-])c1ccc(Oc2ccc(Cl)cc2Cl)cc1
active: [13] 67.8 µM and 7.06 µM
inactive: [4] | [5] | [6] | [9] | [10] | [11]

CCCCCOC(=O)c1ccccc1C(=O)OCCCCC
inactive: [17] | [1] | [18] | [2] | [3] | [5] | [6] | [8] | [10] | [16]
active: [13] 100 µM

C[C@]12C=CC3=C4CCC(=O)C=C4CC[C@H]3[C@@H]1CC[C@@H]2O
inactive: [15] | [2] | [3] | [4] | [5] | [6] | [9] | [10] | [11]
active: [8] 0.00534 µM | [12] 0.00355 µM | [19] 0.00407 µM | [20] 0.0118 µM
